High-throughput results from PubChem BioAssay.
TRHR PAM – qHTS for Small Molecule Agonists and Allosteric Enhancers of Human TRH Receptor: Primary Screen for Enhancers. TRHR cells, fluo-8 calcium fluorescence, EC20 TRH enhancement. enhancement, % at 2 µM. hit rate 0.66% among 360,000; in the data active means enhancement above about 30%; further: 0% is about no effect
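Enhancer read-out: after compound pinning and an initial kinetic agonist-mode read, an EC20 of TRH (10 nM final) was injected and fluo-8 calcium signal (Ex 480/Em 530) followed at 1 s/cycle for 100 cycles in TRHR-expressing cells.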
D1 antag – Antagonist of Human D 1 Dopamine Receptor: qHTS; D(1A) dopamine receptor (Homo sapiens), P21728; HEK293 TREx D1 cells, calcium flux, dopamine EC80; active compounds read low; activity change, negative = inhibition, % at 10 µM; hit rate 3.2% among 360,000; in the data active means activity change below about -30%; further: on the % scale 0 is the no-effect control and ±100 the full control effect
Target sequence (P21728 whole entry, looked up): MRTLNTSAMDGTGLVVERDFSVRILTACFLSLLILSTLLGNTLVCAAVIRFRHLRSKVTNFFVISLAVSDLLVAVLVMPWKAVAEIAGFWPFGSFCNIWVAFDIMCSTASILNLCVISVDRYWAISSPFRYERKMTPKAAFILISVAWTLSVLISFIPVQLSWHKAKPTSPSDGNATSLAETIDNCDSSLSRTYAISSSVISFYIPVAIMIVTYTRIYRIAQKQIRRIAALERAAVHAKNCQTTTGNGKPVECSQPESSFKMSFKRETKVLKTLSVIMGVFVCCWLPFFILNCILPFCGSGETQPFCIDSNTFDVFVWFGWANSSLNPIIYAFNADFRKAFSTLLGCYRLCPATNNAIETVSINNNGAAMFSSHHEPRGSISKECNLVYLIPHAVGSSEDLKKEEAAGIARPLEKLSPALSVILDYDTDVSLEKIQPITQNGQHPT
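Compound effects on dopamine-evoked calcium signalling were measured in tetracycline-induced HEK293 Trex D1 cells. Dopamine at EC80 followed a 180 s compound pre-read, and fluorescence was tracked kinetically for 180 s more.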
D1 ag – Allosteric Agonists of the Human D1 Dopamine Receptor: qHTS; AID 504660, 2011; hit rate 1% among 360,000; D(1A) dopamine receptor (Homo sapiens), P21728; activation, % at 2 µM; HEK293 T-REx D1 cells, calcium flux, agonist mode; further: 0% is about no effect
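Agonism was scored from calcium flux recorded over 180 s (1 read/s) after pintool compound addition, following a 10-cycle baseline. Cells were inducible force-coupled HEK293 TREx D1, plated overnight at 30 C and loaded with no-wash calcium dye.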
TRHR ag – qHTS for Small Molecule Agonists and Allosteric Enhancers of Human TRH Receptor: Primary Screen for Agonists; Thyrotropin-releasing hormone receptor (Homo sapiens), P34981; TRHR cells, calcium flux fluo-8, FDSS agonist mode; activation, % at 2 µM; hit rate 0.18% among 360,000; further: 0% is about no effect
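Agonist-mode FDSS calcium read (Ex 480/Em 530, 1 s cycles) in 1536-well TRHR cells with fluo-8 dye, after 10-cycle baseline and 23 nL compound addition; TRH at EC20 (10 nM final) added afterwards for the enhancer phase.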
D1 PAM – Potentiators of Human D1 Dopamine Receptor: qHTS | D(1A) dopamine receptor (Homo sapiens), P21728 | HEK293 TREx D1 cells, calcium flux, dopamine EC20 potentiation | potentiation, % at 10 µM | hit rate 0.036% among 360,000 | AID 504651, 2011; in the data active means potentiation above about 30%; further: 0% is about no effect
An asterisk follows results filed as active; / = no result given; ! = not active in a repeat. In the library only some 4.7% were active in any assay of this set; here they are far more common. Unless noted, no stated cut-off is given here; in the data, active means activation above about 30%; inactive means the rest.

SMILES	TRHR PAM	D1 antag	D1 ag	TRHR ag	D1 PAM
Cc1cc(C)cc(C(=O)OCC(=O)N2CCCC2)c1	-7	3	-1	1	4
O=C(NCCNC1CCC(c2ccccc2)CC1)c1ccc(F)cc1 (centres undefined)	3	-37*	52*	2	-10
Cc1ccc(C)c(N2CCN(C(=O)NCc3noc4ccc(C)cc34)CC2)c1	6	8	0	0	-5
CCN(CC)S(=O)(=O)c1ccc(NC(=O)Nc2cccc(C(F)(F)F)c2)cc1	-2	-32*	16	2	-1
CC(=O)Nc1cc[n+](CC(=O)c2ccc(Cl)cc2)cc1	1	-33*	2	1	1
Nc1ccc(C(=O)N2CCN(S(=O)(=O)c3ccc(Br)cc3)CC2)cc1[N+](=O)[O-]	2	-49*	5	0	-4
O=C(c1cccc2ccccc12)C1CCCN(C(=O)CCN2CCCO2)C1 (centres undefined)	38*	-8	6	-1	-8
COc1ccc(CNC(=O)Cn2c(-c3ccccc3)cc(C(C)=O)c2C)cc1OC	-5	-26	1	0	-4
O=C(CC1Nc2ccccc2NC1=O)c1ccccc1 (centres undefined)	-3	1	68*	16	-3
Cc1ccc(NC(=O)c2cc(S(=O)(=O)N3CCCC(C)C3)cn2C)c(Br)c1 (centres undefined)	3	13	3	0	-1
Cc1ccc(S(=O)(=O)N(CC(=O)Nc2ccc3c(c2)OCO3)c2cc(Cl)cc(Cl)c2)cc1	17	-2	8	0	-2
Cc1ccc(NC(=O)CSc2nc3c(c(=O)[nH]2)CN(Cc2ccccc2)CC3)cc1Cl	-3	-14	6	0	8
O=C(Nc1ccc([N+](=O)[O-])cc1)C1CC1(c1ccccc1)c1ccccc1 (centres undefined)	1	-22	8	1	-3
CCC1CCCCN1C(=O)c1ccc2c(c1)N(Cc1cccc(Cl)c1)C(=O)c1ccccc1S2(=O)=O (centres undefined)	-3	1	0	0	-4
Cc1ccc(-c2nc(C)c(CCNC(=O)C(=O)Nc3ccc(C)c(Cl)c3)s2)cc1	-1	-14	2	0	-5
Cc1ccc(CNC(=O)C(NS(=O)(=O)c2ccc3nc(C)sc3c2)C(C)C)cc1 (centres undefined)	4	2	3	0	-2
COc1ccc(NC(=O)CCCn2c(=O)c3sccc3n(Cc3ccccc3)c2=O)cc1	-6	-34*	8	0	-13
Cc1nn(C)c(Oc2cccc(Cl)c2)c1C#N	1	2	0	-1	1
CCc1c(C(=O)N2CCCN(C)CC2)csc1C	-2	-31*	0	0	-7
COc1cc(Cc2cnc(N)nc2N)cc(OC)c1OC	5	-48*!	-1	1	4
COc1cc2nc(/C=C/c3ccc(N(C)C)cc3)sc2cc1SC	6	12	554*	85*	35*
CN(C)c1ccc(C(CNS(=O)(=O)c2ccc(Cl)cc2)N2CCCC2)cc1 (centres undefined)	2	0	4	0	0
CCOc1ccccc1NC(=O)COC(=O)Cc1ccsc1	-3	2	3	-1	-3
O=C(Nc1ccc2c(c1)C(=O)NC2=O)c1cc(Cl)ccc1Cl	3	-31*	1	-2	-5
Cc1cc(OCC(=O)OCC(=O)NC2CCCC2)ccc1Cl	0	-36*	9	0	-5
SMILES	TRHR PAM	D1 antag	D1 ag	TRHR ag	D1 PAM
CCOCc1ccccc1Nc1ncnc2onc(-c3ccc(Cl)cc3)c12	-6	19	2	0	-1
COc1cccc(NC(=O)CSc2ncc3c(n2)-c2ccc(Cl)cc2N(C)S3(=O)=O)c1	0	2	1	0	0
COc1ccc(Nc2oc(/C=C/c3cc(OC)c(OC)c(OC)c3)nc2C#N)cc1	1	-4	0	-1	-1
COc1ccccc1CNS(=O)(=O)c1ccc2c(c1)CC(C)N2C(=O)C1CCC1 (centres undefined)	-7	-32*!	20	0	-17
CCO[C@@H]1OC(C(=O)N2CCN(C)CC2)=C[C@H](C(C)(C)C)[C@H]1CCCO	35*	18	-3	0	8
COc1cc(NC(=O)c2cc(-c3ccccc3)on2)cc(OC)c1OC	5	3	2	0	-1
CCCCCCN(C(=O)CCCCCN1C(=O)NC(c2ccccc2)C(C(=O)OCc2ccccc2)=C1C)C(C(=O)NCCCC)c1ccc(OCC(=O)OC)c(C(=O)OC)c1 (centres undefined)	2	-54*	38*	0	-5
COc1cccc(NC(=O)Cn2c(=O)n(CCCCC(=O)NCCc3ccccc3)c(=O)c3ccccc32)c1	-26	-44*	0	-1	2
COc1ccc(C2=C/C(=C\c3ccccc3OC(C)=O)C(=O)O2)cc1	-1	-10	54*	19	2
CCOc1ccc(-c2nc(CSCC(=O)NCc3ccco3)c(C)o2)cc1	-4	-37*	4	0	-6
N=c1oc2ccc(Br)cc2cc1C(=O)NCc1ccccc1	-2	-5	9	1	5
O=C(CNS(=O)(=O)c1ccccc1)NCC(=O)OCc1ccc(Br)cc1	-3	-2	2	0	5
NC(=O)c1ccc(NC(=O)COC(=O)CCCc2c[nH]c3ccccc23)cc1	-3	-30*	2	1	-1
CCOc1ccc(CCNC(=O)CS(=O)(=O)Cc2nc(-c3ccc(OC)cc3)oc2C)cc1	40*!	0	19	0	-1
CC(C)n1cc(CN2CCC(C(=O)Nc3ccc(Oc4ccccc4F)cc3)CC2)cn1	4	-62*	105*	2	-10
CC(C)CN(C(=O)CN1CCN(S(=O)(=O)c2ccc3ccccc3c2)CC1)c1c(N)n(CC(C)C)c(=O)[nH]c1=O	-1	-88*	0	0	-5
CCOc1ccc(CCNC(=O)CCCn2nc(C)c3sc4ccccc4c3c2=O)cc1OCC	1	0	0	0	-2
O=C(CS(=O)(=O)Cc1ccccc1)N1CCN(Cc2ccc3c(c2)OCO3)CC1	1	-37*	5	0	-1
Cc1ccc(S(=O)(=O)N2CCCC(C(=O)Nc3ccc(C(=O)O)cc3)C2)cc1Cl (centres undefined)	-2	-33*	2	0	-12
